Mcl1 Bid PPI = disrupts binding of human Mcl-1 to Bid peptide; TR-FRET Mcl-1/Bid-Dy647 peptide binding, 1536-well; AID 1021; 220,000 compounds, 0.97% hits; Q07820; inhibition, % at 21.7 µM;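 active = compounds that cut the binding signal by more than half at the single screening dose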;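 also: His-tagged Mcl-1 with europium anti-His antibody binding Bid BH3 peptide; 0% = Mcl-1 plus peptide wells and 100% = peptide-only wells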
Target sequence (Q07820 whole entry, looked up): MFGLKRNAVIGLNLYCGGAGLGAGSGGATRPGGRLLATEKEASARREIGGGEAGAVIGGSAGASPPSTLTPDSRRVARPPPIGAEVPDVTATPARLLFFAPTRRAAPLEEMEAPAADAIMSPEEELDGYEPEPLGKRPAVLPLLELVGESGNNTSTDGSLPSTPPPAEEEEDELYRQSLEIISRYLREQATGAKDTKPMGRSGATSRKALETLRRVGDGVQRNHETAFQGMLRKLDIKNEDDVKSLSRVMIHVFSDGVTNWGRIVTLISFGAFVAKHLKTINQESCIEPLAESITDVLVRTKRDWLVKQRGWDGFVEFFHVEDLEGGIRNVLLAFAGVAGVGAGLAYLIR
Bim-Mcl-1 = inhibitors of Bim-Mcl-1 interaction, human | AID 1009 | inhibition, % at 10 µM | Q07820 | Bead-based flow cytometry, Bim peptide-Mcl-1 binding | 190,000 compounds, 0.1% hits; in the data active = inhibition above about 40%;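 also: 0% = no compound tracer wells and 100% = peptide blocker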
MCL1 BIM primary = inhibitors of human MCL1 binding to BIM-BH3 peptide; inhibition, % at 10.9 µM; 320,000 compounds, 0.68% hits; AID 2057; GST-MCL1 / FITC-Bim-BH3 fluorescence polarization;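 active = inhibition above the mean inhibition of all tested compounds plus 3 SD, set per campaign, cut at about 40% in these data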;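 also: 0% = DMSO wells and 100% = unlabeled Bim-BH3 peptide control; higher means more loss of mP so more displacement of Bim peptide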
Mcl1-Noxa inh = disrupts binding of human Mcl-1 to Noxa peptide. Q07820. TR-FRET Mcl-1/Noxa peptide binding, 2 h. inhibition, % at 21.7 µM. 220,000 compounds, 1.5% hits. AID 1022;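 active = compounds that cut the protein-peptide binding signal by more than 50% relative to plate controls in a single-dose test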;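 also: His-tagged Mcl-1 with rhodamine Noxa BH3 peptide and terbium anti-His antibody; 0% = Mcl-1 plus Noxa peptide wells and 100% = peptide-only wells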
* = called active by the depositor; nt = not tested or not shown. A selection: hits, their analogues and other compounds. The true share with any hit is near 2%.

SMILES	Mcl1 Bid PPI	Bim-Mcl-1	MCL1 BIM primary	Mcl1-Noxa inh
Cc1nc(C)c(-c2csc(NCc3ccco3)n2)s1	0	-1	-4	23
COc1cc2c(cc1OC)CN(c1ccc3ccccc3n1)CC2	nt	nt	-7	nt
CNc1nc2ccccc2n1/N=C/c1cccc(OC)c1OC	-16	57*	-1	12
COc1ccc(/C=C(/NC(=O)c2ccco2)C(=O)N2CCCCC2)cc1	nt	nt	6	nt
Cc1cccc(NC(=O)CSc2nc(COc3ccccc3)nc3ccccc23)c1C	33	-3	6	-4
O=C(c1ccc(Cl)c(S(=O)(=O)N2CCOCC2)c1)N1CCCCCC1	nt	nt	-3	nt
Cc1csc2c(N3CCN(C(=O)Nc4ccc(OC(F)(F)F)cc4)CC3)ncnc12	9	nt	-8	17
Cc1ccc(C(=O)C2C(c3cccs3)NC(=O)NC2(O)C(F)(F)F)cc1 (stereo unspecified)	63*	-3	2	12
O=C(Nc1ccc2nc(-c3ccc4nc[nH]c4c3)[nH]c2c1)c1cccs1	-6	21	9	79*
COCCCN(C(=O)CCSc1ccc(F)cc1)c1c(N)n(Cc2ccccc2)c(=O)[nH]c1=O	nt	nt	-2	nt
C=CCSC1=N/C(=C\c2ccc(C(=O)O)cc2)C(=O)S1	-27	-2	14	12
COc1ccc2c(=O)c3c(=O)n(Cc4ccco4)c(-c4ccco4)nc3oc2c1	-3	0	26	70*
CCCCCOc1ccc(C(=O)NCCC(=O)NCCCC(=O)OCC)cc1	-9	nt	-5	1
Cc1nc(=S)c2ccccc2[nH]1	5	33	0	16
CCc1ccc(/C=C2/C(=O)NC(=O)N2C(C)=O)cc1	nt	nt	-4	nt
Cc1nc2c(-c3ccc(Cl)cc3)cnn2c2c1CCC2	85*	0	-11	14
Cc1ccc(OCCCC(=O)Nc2ccccc2C(F)(F)F)cc1	-10	-4	6	74*
Cc1ccc(NC(=O)COc2cccc(-n3cnnn3)c2)cc1[N+](=O)[O-]	nt	nt	2	nt
Clc1ccc2c(N/N=C/c3ccccc3Br)ccnc2c1	63*	0	8	58*
FC(F)(F)c1nc(=S)c2ccccc2[nH]1	-48	86*	nt	32
N#Cc1cnn(-c2ccccc2)c1NC(=O)CN1CCN(c2ccccc2)CC1	-11	nt	2	11
O=C(Nc1cccc(Oc2ccc(C(=O)O)c(C(=O)O)c2)c1)c1ccc(-c2ccccc2)cc1	-49	nt	12	80*
O=C(CN1C(=O)/C(=C/c2cccc(Br)c2)SC1=S)NC1=NCCS1	0	-4	1	55*
O=C(Nc1ccccc1C(F)(F)F)N1CCN(c2ccccn2)CC1	-2	0	4	15
CC1=Nc2cccc3cccc(c23)N1	-21	-3	25	93*
SMILES	Mcl1 Bid PPI	Bim-Mcl-1	MCL1 BIM primary	Mcl1-Noxa inh
COCCNC(=O)c1cn(C)c2ccc(S(=O)(=O)N3CCCCC3)cc2c1=O	nt	nt	4	nt
O=C(Nc1cccc(-c2ccc(N3CCOCC3)nn2)c1)c1ccc(F)cc1F	nt	nt	4	nt
Cc1ccc(NC(=O)c2cc(S(=O)(=O)NCCC3=CCCCC3)ccc2F)cc1F	-4	68*	8	10
O=C(Cc1cccs1)N=Nc1c(O)[nH]c2ccc(Br)cc12	-4	nt	4	44
COc1cc(OC)cc(C(=O)N(CCCN2C(=O)c3cccc4cccc(c34)C2=O)c2cccc(OC)c2)c1	84*	-3	-6	-5
O=C1/C(=C/c2ccncc2)SC(=S)N1Cc1ccccc1	4	nt	11	5
O=C(COC(=O)Cn1cnc2ccccc21)Nc1cc(S(=O)(=O)N2CCOCC2)ccc1Cl	3	nt	-1	0
CCOc1ccc(OCCN(C)Cc2ccccc2)cc1	59*	-5	10	10
Cn1c2c(c(=O)[nH]c1=O)C(c1cccc(O)c1)C1=C(N2)c2ccccc2C1=O (stereo unspecified)	-87	0	nt	36
COc1ccc(-c2nc3oc4cc(OC)ccc4c(=O)c3c(=O)n2Cc2ccco2)cc1	28	-5	6	52*
COc1cccc(/C=N/NC(=O)c2cc3c(OC)cccc3[nH]2)c1O	-36	-4	-5	59*
CCOC(=O)Cc1csc(NC(=O)CSc2nnnn2-c2ccc(F)cc2)n1	1	0	-1	14
CC1CCCCC1NC(=O)COC(=O)c1ccc2ncsc2c1 (stereo unspecified)	nt	nt	5	nt
Cc1c(C=O)c(Cl)n(C)c(=O)c1C#N	-6	0	36	55*
c1ccc2[nH]c(CN3CCOCC3)nc2c1	98*	0	0	12
C1=CC2c3ccccc3NC(c3ccncc3)C2C1 (stereo unspecified)	-26	4	37	78*
CN1CCN(C(c2cccnc2)c2ccc3cccnc3c2O)CC1 (stereo unspecified)	-6	2	8	52*
Cc1c(Cl)cnc(NC(=O)COC(=O)c2cccs2)c1Cl	nt	nt	13	nt
CC(=O)Nc1ccc2nc(CN3CCC(CO)(CCc4ccccc4)CC3)ccc2c1	14	nt	-2	42
CN(C)c1ccc(N2CC(C)(C)C2=O)cc1	-46	-3	8	63*
COc1ccc(CCC(=O)O)c(O)c1	-48	nt	6	0
C=CCN(CC=C)Cc1cc(=O)n2c(-c3ccccc3)csc2n1	nt	nt	-2	nt
O=C(COc1ccc(-c2nnco2)cc1)NC1CCCc2ccccc21 (stereo unspecified)	60*	5	1	10
Cc1ccc(C2(C)NC(=O)N(CC(=O)Nc3ccc(Cl)c(S(=O)(=O)N4CCCCC4)c3)C2=O)cc1 (stereo unspecified)	nt	nt	-15	nt
COc1cccc(CN(C)C(=O)C2CC(=O)N(c3ccc4c(c3)OCCO4)C2)c1 (stereo unspecified)	nt	nt	1	nt
O=C(O)CC12CSc3[nH]c(=O)sc3C1c1ccccc1OC2=O (stereo unspecified)	66*	0	7	-4
CCc1nc(C)ccc1OCC(=O)NCCCN(C)C	55*	-3	0	32
CC(=O)c1sc2nc(-c3cccs3)ccc2c1N	-59	-4	30	74*

Bioassay records as filed in PubChem.
